Test results published in PubChem BioAssay (NCI).
This is part of a sample that, as a whole, favours compounds with a hit. Of some 83,000 tested, about 20% had one in any assay.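 For each line, cells grew in 96-well plates with the test compound present at a single concentration for 48 hours.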 Unmarked numbers belong to inactive results. Active and inactive are the calls of the source. How the source made its calls: active means growth percent below 10; inactive means the rest.

Columns and labels:
Experiment in all cases: NCI-60 one-dose screen, 48 h (100 = growth as untreated, 0 = no growth, -100 = all killed)
Conditions in all cases: 10 µM unless noted
[1] = tested on: DU-145 prostate
[2] = tested on: K-562 leukemia
[3] = tested on: MALME-3M melanoma
[4] = tested on: MDA-MB-231 breast
[5] = tested on: RXF 393 renal
[6] = tested on: SF-268 CNS
[7] = tested on: SF-539 CNS
[8] = tested on: UACC-257 melanoma
[9] = tested on: HCT-15 colon
[10] = tested on: HT29 colon
[11] = tested on: SNB-75 CNS
[12] = tested on: SNB-19 CNS
[13] = tested on: U251 CNS
[14] = tested on: PC-3 prostate
[15] = tested on: SK-MEL-5 melanoma
[16] = tested on: UACC-62 melanoma
[17] = tested on: LOX IMVI melanoma
[18] = tested on: SK-MEL-28 melanoma
[19] = tested on: M14 melanoma

SMILES | growth [1] | growth [2] | growth [3] | growth [4] [%] | growth [5] | growth [6] | growth [7] | growth [8] | growth [9] | growth [10] | growth [11] | growth [12] [%] | growth [13] | growth [14] | growth [15] | growth [16] | growth [17] | growth [18] | growth [19]
COc1ccccc1/C=N\NC(=S)Nc1ccc(F)cc1 | 98.6% | 32.3% | 65% | 59.8 | 88.2% | 91.6% | 73.3% | 77.2% | 50.8% | 46.9% | 84.4% | 89.1 | 62% | 83% | 85.1% | 58.9% | 78.4% | 78.3% | 
[O-]/[N+](=C\c1ccccc1)CC1(O)CCCCC1 | 109% | 95.7% | 108% | 101 | 107% | 105% | 97% | 102% | 98.4% | 102% | 81.1% |  | 97.6% | 108% | 105% | 102% | 101% | 106% | 109%
FC(F)(F)C1=NNC(c2ccc3ccccc3c2)=NN1 | 104% | 95.2% | 107% | 81.9 | 123% | 100% | 93.9% | 104% | 97.9% | 107% | 80.3% | 96.6 | 99.2% | 109% | 97.8% | 101% | 90.5% | 112% | 
C/C(=N\NC(=S)N1CCCCC1)c1ccccn1 | 28.3% | 2.29% (active) | 5.96% (active) | 24.7 | -17.6% (active) | 8.38% (active) | 5.37% (active) | -2.18% (active) | 22.1% | 8.66% (active) | 28.8% |  | 3.98% (active) | 9.88% (active) | -33.2% (active) | -14.3% (active) | 13.4% | 37% | -33.4% (active)
CC(=O)c1c(O)c(C)c(O)c2c1OC1=CC(=O)/C(=C(/C)N)C(=O)C12C (configuration not stated) | 100% | 83% | 96.9% | 90.8 | 92.2% | 95.2% | 99.7% | 100% | 83.3% | 65.1% | 91.5% | 103 | 94.7% | 85.1% | 88.4% | 77.8% | 86.6% | 105% | 
NC(=S)N/N=C(/c1cccs1)C1CC1 | 105% | 69.3% | 96% | 91.4 | 102% | 99.4% | 95.7% | 39.4% | 71% | 58.4% | 77.2% |  | 72.9% | 63.5% | 106% | 98.8% | 68.3% | 101% | 71.3%
N#Cc1c(N)c(C(=O)c2ccc3c(c2)OCCO3)n2c1CCCC2 | 45.2% | 0.198% (active) | -8.49% (active) | 52.3 | 31.4% | 36.9% | 24.2% | 45.9% | 20.9% | 5.44% (active) | -1.33% (active) | 53.7 | 15.4% | 23% | 22.8% | 38% | 32.2% | 44% | 
O=C(C=P(c1ccccc1)(c1ccccc1)c1ccccc1)CCl | -36.5% (active) | -6.42% (active) | -69.7% (active) | 16.2 | -71.1% (active) | -12.2% (active) | -20% (active) | -73.5% (active) | -18.2% (active) | -54.2% (active) | 7.49% (active) | 69.1 | 34.7% | 8.54% (active) | -4.76% (active) | -78.3% (active) | -85.5% (active) | -6.08% (active) | 
CCOC(C)(c1ccc(Cl)cc1)C1CCNCC1 (configuration not stated) | 102% | 65.3% | 99.9% | 102 | 109% | 115% | 88.1% | 78.2% | 94.8% | 85.2% | 82.2% | 101 | 92.4% | 82.6% | 102% | 101% | 65.2% | 109% | 
